According to PubChem BioAssay (NCI):
This is part of a sample that, as a whole, favours compounds with a hit. Of some 79,000 tested, about 15% had one in any assay. The source made the active and inactive calls. Cut-off read from the data, not from the text of the source: active = growth inhibition above about 70%; inactive = the rest.

Key:
[1] = NCI Yeast Anticancer Drug Screen. Data for the rad52 strain (AID 147);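 note: 0% = growth of vehicle-treated control cultures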; conditions: S. cerevisiae rad52 mutant growth inhibition, active compounds read high
How it was run: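 Compounds are applied to a genetically defined yeast strain lacking normal DNA damage repair, and inhibition of growth is expressed relative to cultures given vehicle only.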

[2] = NCI Yeast Anticancer Drug Screen. Data for the wt1 strain (AID 149);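 note: 0% = growth of vehicle-treated wt1 cultures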; conditions: S. cerevisiae wt1 strain (SPY 50644) growth inhibition, active compounds read high
How it was run: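 Readout: yeast growth inhibition, normalised to vehicle controls, in the wt1 strain exposed to test compounds.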

[3] = NCI Yeast Anticancer Drug Screen. Data for the rad50EPP+ strain (AID 151);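 note: 0% = growth of vehicle-treated control cultures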; conditions: S. cerevisiae rad50 mutant strain, active compounds read high
How it was run: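 Compounds were applied to the rad50EPP+ yeast strain, which bears a defined DNA repair alteration, and growth inhibition was determined relative to vehicle-treated cultures.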

[4] = NCI Yeast Anticancer Drug Screen. Data for the mgt1 strain (AID 153); conditions: S. cerevisiae mgt1 mutant growth inhibition, active compounds read high
How it was run: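 Strain: mgt1 yeast, one of a set carrying defined DNA damage repair or cell cycle control alterations. Compound-treated growth compared with vehicle.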

[5] = NCI Yeast Anticancer Drug Screen. Data for the rad50 strain (AID 155);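 note: 0% = growth of vehicle-only cultures of the same strain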; conditions: S. cerevisiae rad50 strain growth inhibition, active compounds read high
How it was run: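 Compounds were tested on a yeast strain with an engineered DNA damage repair alteration; the reported value is growth inhibition normalised to vehicle treatment.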

[6] = NCI Yeast Anticancer Drug Screen. Data for the mec2-1 strain (AID 157); conditions: S. cerevisiae mec2-1 strain, active compounds read high
How it was run: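 Strain: mec2-1 (DNA repair/cell cycle alteration). Compound exposure, then growth measured; inhibition expressed relative to vehicle.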

[7] = NCI Yeast Anticancer Drug Screen. Data for the sgs1 mgt1 strain (AID 161);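 note: 0% = growth of cultures given vehicle only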; conditions: S. cerevisiae sgs1 mgt1 strain, active compounds read high
How it was run: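 Read-out: growth inhibition vs vehicle controls. Cells: mutant yeast strain deficient in DNA damage repair.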

[8] = NCI Yeast Anticancer Drug Screen. Data for the CLN2oe strain (AID 163);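 note: 0% = growth of vehicle-only control cultures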; conditions: S. cerevisiae CLN2oe strain, active compounds read high
How it was run: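 Growth of a genetically modified yeast strain is measured after compound exposure and compared with cultures given vehicle alone.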

[9] = NCI Yeast Anticancer Drug Screen. Data for the cln2 rad14 strain (AID 165);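 note: 0% = growth equal to vehicle treated cultures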; conditions: S. cerevisiae cln2 rad14 strain, active compounds read high
How it was run: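 Compounds are applied to the cln2 rad14 yeast strain, and growth is then compared with that of vehicle-treated cultures to give inhibition.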

[10] = NCI Yeast Anticancer Drug Screen. Data for the bub3 strain (AID 167); conditions: S. cerevisiae bub3 mutant strain, active compounds read high
How it was run: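 Growth of a checkpoint-deficient yeast mutant is measured after compound exposure. Values represent inhibition relative to vehicle.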

[11] = NCI Yeast Anticancer Drug Screen. Data for the wt2 strain (AID 169);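 note: 0% = growth of vehicle-treated yeast cultures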; conditions: S. cerevisiae wt2 strain growth inhibition, active compounds read high
How it was run: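 This strain belongs to a panel of yeast strains with defined genetic alterations in DNA damage repair or cell cycle control. Compounds are applied, and growth inhibition is measured against vehicle-treated cultures.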

[12] = NCI Yeast Anticancer Drug Screen. Data for the mlh1 strain (AID 171);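 note: 0% = growth of vehicle-treated control cultures of the same strain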; conditions: S. cerevisiae mlh1 strain growth inhibition, active compounds read high
How it was run: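 Growth of the mutant yeast strain after compound exposure, expressed as inhibition relative to vehicle-only controls.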

[13] = NCI Yeast Anticancer Drug Screen. Data for the sgs1 strain (AID 173);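 note: 0% = growth of vehicle-only control cultures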; conditions: S. cerevisiae sgs1 mutant, active compounds read high
How it was run: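 Growth of a yeast strain bearing a defined genetic alteration is measured after compound treatment. Inhibition is expressed relative to vehicle-only controls.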

[14] = NCI Yeast Anticancer Drug Screen. Data for the mlh1 rad18 strain (AID 175); conditions: S. cerevisiae mlh1 rad18 strain growth inhibition, active compounds read high
How it was run: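 Read-out is yeast growth inhibition, calculated against vehicle-only controls. The compound was applied to a strain engineered with DNA damage repair alterations.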

[15] = NCI Yeast Anticancer Drug Screen. Data for the rad18 strain (AID 177); conditions: S. cerevisiae rad18 mutant growth inhibition, active compounds read high
How it was run: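 Growth of the mutant yeast strain after compound exposure, normalised to vehicle-only cultures.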

[16] = at 5.0 µM (retest, dose inferred, filed as 0.5)
[17] = at 50.0 µM (retest, dose inferred, filed as 5.0)

Measured: growth inhibition

Cc1nc(-c2ccccc2)c(-c2ccccc2)s1
inactive: [1]; at 1.2 µM 23% | [1]; at 3.7 µM 0% | [1]; at 11.0 µM 17% | [1]; at 33.0 µM 68% | [2]; at 1.2 µM -12% | [2]; at 3.7 µM 9% | [2]; at 11.0 µM 9% | [2]; at 33.0 µM 59% | [3]; at 1.2 µM -24% | [3]; at 3.7 µM 4% | [3]; at 11.0 µM 29% | [3]; at 33.0 µM 50% | [3]; at 100.0 µM 65% | [4]; at 1.2 µM 24% | [4]; at 3.7 µM 8% | [4]; at 11.0 µM 44% | [5]; at 1.2 µM -29% | [5]; at 3.7 µM -24% | [5]; at 11.0 µM -19% | [6]; at 1.2 µM 3% | [6]; at 3.7 µM 26% | [6]; at 11.0 µM 24% | [6]; at 33.0 µM 67% | [7]; [16] -6% | [8]; at 1.2 µM -2% | [8]; at 3.7 µM -17% | [8]; at 11.0 µM 1% | [8]; at 33.0 µM 39% | [9]; at 50.0 µM 66.1% | [10]; at 1.2 µM 6% | [10]; at 3.7 µM 2% | [10]; [16] 8% | [10]; at 11.0 µM 22% | [11]; at 1.2 µM -38% | [11]; at 3.7 µM -16% | [11]; at 11.0 µM -20% | [12]; at 1.2 µM 29% | [12]; at 3.7 µM 16% | [12]; at 11.0 µM 41% | [13]; at 1.2 µM -11% | [13]; at 3.7 µM -1% | [13]; at 11.0 µM 6% | [15]; at 1.2 µM -10% | [15]; at 3.7 µM 8% | [15]; at 11.0 µM 6% | [15]; at 33.0 µM 67%
active: [1]; at 100.0 µM 98% | [2]; at 100.0 µM 98% | [4]; at 33.0 µM 95% | [4]; at 100.0 µM 99% | [5]; [16] 98% | [5]; at 33.0 µM 77% | [5]; [17] 100% | [5]; at 50.0 µM 84.4% | [5]; at 100.0 µM 97% | [6]; [16] 96% | [6]; [17] 100% | [6]; at 50.0 µM 84.5% | [6]; at 100.0 µM 97% | [7]; [17] 100% | [7]; at 50.0 µM 88.4% | [8]; at 100.0 µM 96% | [9]; [16] 71% | [9]; [17] 101% | [10]; at 33.0 µM 78% | [10]; [17] 101% | [10]; at 50.0 µM 84.5% | [10]; at 100.0 µM 98% | [11]; at 33.0 µM 81% | [11]; at 100.0 µM 97% | [12]; at 33.0 µM 87% | [12]; at 100.0 µM 97% | [13]; at 33.0 µM 86% | [13]; at 100.0 µM 98% | [14]; [16] 100% | [14]; [17] 100% | [14]; at 50.0 µM 86.5% | [15]; at 100.0 µM 94%

COc1cc(C2c3cc4c(cc3OC(Nc3ccccc3)C2C)OCO4)cc(OC)c1O (stereo unspecified)
active: [1]; at 100.0 µM 86% | [5]; at 50.0 µM 77% | [5]; at 100.0 µM 86% | [6]; [17] 78% | [14]; [17] 99% | [14]; at 50.0 µM 92.5%
inactive: [1]; at 1.2 µM 1% | [1]; at 3.7 µM 2% | [1]; at 11.0 µM 0% | [1]; at 33.0 µM 2% | [2]; at 1.2 µM 1% | [2]; at 3.7 µM -1% | [2]; at 11.0 µM 2% | [2]; at 33.0 µM 0% | [2]; at 100.0 µM 30% | [3]; at 1.2 µM -1% | [3]; at 3.7 µM -3% | [3]; at 11.0 µM 1% | [3]; at 33.0 µM 1% | [3]; at 100.0 µM 0% | [4]; at 1.2 µM -1% | [4]; at 3.7 µM -3% | [4]; at 11.0 µM -3% | [4]; at 33.0 µM 15% | [4]; at 100.0 µM 38% | [5]; at 1.2 µM 2% | [5]; at 3.7 µM 2% | [5]; [16] -3% | [5]; at 11.0 µM 2% | [5]; at 33.0 µM 2% | [5]; [17] 64% | [6]; at 1.2 µM 0% | [6]; at 3.7 µM 1% | [6]; [16] -5% | [6]; at 11.0 µM 1% | [6]; at 33.0 µM 1% | [6]; at 50.0 µM 36.1% | [6]; at 100.0 µM 67% | [7]; [16] -3% | [7]; [17] 6% | [7]; at 50.0 µM 58.7% | [8]; at 1.2 µM 1% | [8]; at 3.7 µM 0% | [8]; at 11.0 µM 1% | [8]; at 33.0 µM 0% | [8]; at 100.0 µM 39% | [9]; [16] 3% | [9]; [17] 52% | [9]; at 50.0 µM 6.9% | [10]; at 1.2 µM -1% | [10]; at 3.7 µM -5% | [10]; [16] 11% | [10]; at 11.0 µM -1% | [10]; at 33.0 µM 0% | [10]; [17] 51% | [10]; at 50.0 µM 43.8% | [10]; at 100.0 µM 41% | [11]; at 1.2 µM -1% | [11]; at 3.7 µM -2% | [11]; at 11.0 µM -1% | [11]; at 33.0 µM 0% | [11]; at 100.0 µM 68% | [12]; at 1.2 µM -3% | [12]; at 3.7 µM -1% | [12]; at 11.0 µM 0% | [12]; at 33.0 µM -3% | [12]; at 100.0 µM 61% | [13]; at 1.2 µM -1% | [13]; at 3.7 µM 0% | [13]; at 11.0 µM 0% | [13]; at 33.0 µM 2% | [13]; at 100.0 µM 65% | [14]; [16] -1%
